Data reported in PubChem BioAssay (Tox21).
“And” between values parts separate entries of the source, which are not always exact repeats. Identical values can stand only once. Inconclusive results are not listed. Where a call stands in place of a potency, no number is given. Unmarked numbers belong to inactive results. The source made the active and inactive calls. Calls come from the whole dose curve; as a rule, active = well fitted cell-killing curve with a large enough effect in the repeat runs; inconclusive = weak or mixed curves, or effect the other way; inactive = flat fitted curve, though single readings scatter.

assay: qHTS RealTime-Glo MT Cell Viability Assay in HEK293 cells - 8 hour (AID 1224887); conditions: RealTime-Glo luminescence; series mostly up to 76.8 µM; note: nearly all actives have a fitted effect of over 50% in size; for activity change, negative = cytotoxicity: top concentration of the series differs between compounds
Description: U.S. Tox21 Program National Center for Advancing Translational Sciences [NCATS] NIH Chemical Genomics Center [NCGC] U.S. Environmental Protection Agency [EPA] National Institutes of Environmental Health Sciences [NIEHS] National Toxicology Program [NTP] U.S. Food and Drug Administration [FDA] Tox21 Assay Overview: Measure of cell viability is critical in the cell-base assay. Analysis of cell viability is necessary for the characterization of cell responses to cytotoxic drugs and environmental stress. A RealTime-Glo MT Cell Viability Assay to monitor cell viability in real time of continues cell culture during 40 hours of compound treatment was used to screen Tox21 10K library compounds in Hek293 cells. The RealTime-Glo MT Cell Viability Assay is a nonlytic, homogeneous, bioluminescent method to measure cell viability in real time using a simple, plate-based method. The assay involves adding NanoLuc luciferase and a cell-permeant prosubstrate to cells in culture. Viable cells reduce the proprietary prosubstrate to generate a substrate for NanoLuc luciferase. This substrate diffuses from cells into the surrounding culture medium, where it is rapidly used by the NanoLuc Enzyme to produce a luminescent signal. The signal correlates with the number of viable cells, making the assay well suited for cytotoxicity studies.
Tox21 Assay Protocol Summary: The mixture of Hek293 cell suspension and reagents were dispensed at 600cells/6 ul/well in 1536-well tissue culture treated black solid bottom plates using a Multidrop dispenser. After the assay plates were incubated at a 37 C/5% CO2 incubator for 5 hours, 23 nL of compounds dissolved in DMSO, positive and negative controls was transferred to the assay plate by a pintool work station. The plates were incubated at 37 C for 40 hours. The luminescence intensity were measured at 0h, 8h, 16h, 24h, 32h and 40h time points using ViewLux plate reader during compound treatment.
Potency is the fitted concentration of half-maximal effect.

Row | SMILES | Potency | activity change, negative = cytotoxicity
1 | ClC(Cl)=C(Cl)Cl | inactive | –
2 | CCOCn1c(-c2ccc(Cl)cc2)c(C#N)c(Br)c1C(F)(F)F | 19.5 µM (active) | –
3 | Fc1cccc(Cl)c1CCl | inactive | –
4 | Oc1ccc2ccc3cccc4ccc1c2c34 | 13.8 µM (active) | –
5 | [Hg+2].[I-].[I-] | 6.16 µM (active) | –
6 | CCCCOCN(C(=O)CCl)c1c(CC)cccc1CC | inactive | –
7 | Nc1ccc([N+](=O)[O-])cc1Cl | inactive | –
8 | CC(=O)c1ccc(-c2ccccc2)cc1 | inactive | –
9 | CC(=O)[O-].CC(=O)[O-].[Hg+2] | 2.19 µM (active) | –
10 | O=C1C=CC(=O)c2ccccc21 | 6.16 µM (active) | –
11 | SCc1ccco1 | inactive | –
12 | CCCCCCCCCCCCCCC(Br)C(=O)O (stereo not given) | inactive | –
13 | COC[C@H](C)N(C(=O)CCl)c1c(C)csc1C | inactive | –
14 | CC(C)CC(C)N (stereo not given) | inactive | –
15 | O=c1ssc(Cl)c1Cl | 17.4 µM (active) | –
16 | Brc1c(Br)c(Br)c(Oc2c(Br)c(Br)c(Br)c(Br)c2Br)c(Br)c1Br | – | 4.64% [at 15.8 µM]
17 | CCCN(CCC)CCc1c[nH]c2ccccc12 | inactive | –
18 | O=C(O)COc1nc(Cl)c(Cl)cc1Cl | inactive | –
19 | COc1cc(C=O)cc2c1[C@H](COC(N)=O)[C@]1(OC(C)=O)ON2C[C@H]2[C@@H]1N2C(C)=O | inactive | –
20 | O=c1oc2ccccc2c(O)c1Cc1c(O)c2ccccc2oc1=O | inactive | –

Row | SMILES | Potency | activity change, negative = cytotoxicity
21 | N#CC(Cl)Cl | inactive | –
22 | CN(C)CCc1c[nH]c2cccc(O)c12 | inactive | –
23 | c1cc[c]([Sb]([c]2ccccc2)[c]2ccccc2)cc1 | inactive | –
24 | O=C(CCl)Nc1ccccc1 | inactive | –
25 | BrC(Br)Br | inactive | –
26 | O=C(Nc1ccc2[nH]ccc2c1)c1cc2cc(F)ccc2n1Cc1cccc(F)c1 | inactive | –
27 | CC[C@H](C)[C@H]1O[C@]2(C=C[C@@H]1C)C[C@@H]1C[C@@H](C/C=C(\C)[C@@H](O[C@H]3C[C@H](OC)[C@@H](O[C@H]4C[C@H](OC)[C@@H](O)[C@H](C)O4)[C@H](C)O3)[C@@H](C)/C=C/C=C3\CO[C@@H]4[C@H](O)C(C)=C[C@@H](C(=O)O1)[C@]34O)O2 | inactive | –
28 | O=[N+]([O-])c1c2ccccc2cc2ccccc12 | inactive | –
29 | CCCCN(CCCC)C(=S)[S-].CCCCN(CCCC)C(=S)[S-].[Zn+2] | 15.5 µM (active) | –
30 | ClC1=C(Cl)[C@]2(Cl)[C@H]3[C@H]([C@H]4C=C[C@H]3C4)[C@@]1(Cl)C2(Cl)Cl | inactive | –
31 | Cn1[nH]nnc1=S | inactive | –
32 | Fc1ccc(Oc2ccnc3cc(Cl)cc(Cl)c23)cc1 | 7.76 µM (active) | –
33 | Cc1ccc(C(=O)Cl)cc1 | inactive | –
34 | O=C/C(Cl)=C(/Cl)C(=O)O | inactive | –
35 | C[C@]12CC[C@H]3[C@@H](CCC4=CC(=O)CC[C@@]43C)[C@@H]1CC[C@@H]2O | inactive | –
36 | Cc1cc(C)cc(OP(=O)(Oc2cc(C)cc(C)c2)Oc2cc(C)cc(C)c2)c1 | inactive | –
37 | COP(=O)(CCC(=O)NCO)OC | inactive | –
38 | CCS(=O)(=O)c1cccnc1S(=O)(=O)NC(=O)Nc1nc(OC)cc(OC)n1 | inactive | –
39 | N#CSCSC#N | 22.4 µM (active) and 21.7 µM (active) | –
40 | Clc1ccc(-c2ccc(Cl)c(Cl)c2Cl)c(Cl)c1Cl | inactive | –
